High-throughput results from PubChem.
An excerpt weighted towards active compounds, which were near 21% of everything screened.
NS1 function inh: blocks influenza NS1 protein function; 270,000 compounds, 0.4% hits; Potency, µM (doses to about 46.1 µM); AID 2326; calls by dose curve; also: actives are rising curves; nearly all actives have a fitted effect of over 50% in size
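OD600 was taken as the measure of yeast growth restored by compound in an NS1-expressing S. cerevisiae strain. Cells had been washed out of glucose medium and diluted 1:100 into galactose -URA medium, pH 6.0.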
SARS PLP yeast: SARS-CoV PLP inhibition in yeast; S. cerevisiae expressing SARS-CoV PLpro, growth rescue; Potency, µM (titrated, usually from 32.9 µM), most hits filed as activators; 330,000 compounds, 0.19% hits; AID 485353; calls by dose curve; also: nearly all actives have a fitted effect of over 55% in size
Pf growth 96h: P. falciparum growth inhibition at 96 hours | P. falciparum luciferase reporter growth, 96 h | Potency, µM (top dose mostly 28.7 µM), actives largely listed as inhibitors | 320,000 compounds, 6.9% hits
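Plates of compound plus infected erythrocytes (2% hematocrit, 0.05% parasitemia final) incubate 96 hours, 37 C, 5% CO2. Detection reagent added; reduced luminescence from the parasites' luciferase reporter flags inhibition.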
Cycloheximide cs: affects cycloheximide protein synthesis inhibition readout, counter-screen. cell reporter, cycloheximide protein synthesis inhibition counterscreen. max response, %. 300,000 compounds, 12% hits; in the data active = max response mostly above about 13%, no sharp cut-off; inactive = mostly below about 14%; also: read at 38.3 µM for the half of the compounds with a filed dose
Pf growth 48h: P. falciparum growth inhibition at 48 hours (one generation). P. falciparum luciferase growth in erythrocytes, 48 h. Potency, µM (top dose mostly 28.7 µM), usual class: inhibitors. 310,000 compounds, 5.9% hits. AID 504832
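Compounds are pin-transferred into medium, infected erythrocytes (2% hematocrit, 0.1% parasitemia final) are added, and plates sit one parasite generation at 37 C in 5% CO2. Detection reagent is then added and luminescence measured.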
Shiga inhibitor: blocks Shiga toxin action in Vero cells | Vero cells, Shiga toxin protein synthesis inhibition reporter | inhibition, % at 38.7 µM | 290,000 compounds, 9.2% hits; in the data active = inhibition mostly above about 28%, no sharp cut-off; inactive = mostly below about 43%
Hits are given with their value; [ ] = another dose, or the depositor's remark. Unless noted, calls follow the shape of the dose curve; as a rule, active = well fitted inhibition curve with a large enough effect; inconclusive = small, poorly fitted or top-dose-only effect, or another doubt; inactive = no such curve, though single readings can be large or run the other way.

`O=c1c2c(ncn2C2CCCC2)n(Cc2ccccc2)c(=O)n1CCOc1ccc(Br)cc1` gave NS1 function inh inactive, SARS PLP yeast inactive, Pf growth 96h 13µM, Cycloheximide cs inactive, Pf growth 48h 13µM and Shiga inhibitor inactive.
Screening C[C@@H](Cc1ccc(Cl)cc1Cl)NO returned NS1 function inh inactive.
For C=CCN(C(=O)c1ccc(Cl)cc1)c1ccccc1C(=O)NCC(=O)O the results were NS1 function inh inactive, SARS PLP yeast inactive, Pf growth 96h inactive, Cycloheximide cs inactive, Pf growth 48h inactive and Shiga inhibitor inactive.
`COCCNc1nc(N)c([N+](=O)[O-])c(NCC2CCCO2)n1` (configuration not stated) gave NS1 function inh inactive, SARS PLP yeast inactive, Pf growth 96h inactive, Cycloheximide cs inactive, Pf growth 48h inactive and Shiga inhibitor inactive.
Screening O=C(CSc1n[nH]c(-c2cccs2)n1)N1CCN(S(=O)(=O)c2ccc3ccccc3c2)CC1 returned NS1 function inh inactive, SARS PLP yeast inactive, Pf growth 96h 5.86µM, Cycloheximide cs inactive and Shiga inhibitor inactive.
Screening NCC(=O)Nc1ccccc1 returned NS1 function inh inactive.
Screening COc1ccc(C)cc1NC(=O)CN1CCCC1c1ccc2c(c1)OCCCO2 (configuration not stated) returned SARS PLP yeast inactive.
O=C(Nc1ccc(S(=O)(=O)Nc2cnc3ccccc3n2)cc1)c1ccccc1Br was read as NS1 function inh inactive, SARS PLP yeast inactive, Pf growth 96h inactive, Cycloheximide cs inactive, Pf growth 48h inactive and Shiga inhibitor inactive.
Cc1ccc(NC(=O)CSC2=NN3CCCC(=O)N=C3S2)cc1Cl was read as NS1 function inh inactive, SARS PLP yeast inactive, Pf growth 96h inconclusive, Cycloheximide cs inactive, Pf growth 48h inconclusive and Shiga inhibitor inactive.
Screening Cc1nn(C(=O)Cn2cc([N+](=O)[O-])cn2)c(C)c1Cl returned SARS PLP yeast inactive, Pf growth 96h inactive, Cycloheximide cs inactive, Pf growth 48h inactive[5.75 µM] and Shiga inhibitor inactive.
`NC(=O)c1ccc2c(=O)n3c(-c4cccs4)csc3nc2c1` gave NS1 function inh inactive, SARS PLP yeast inactive, Pf growth 96h inactive, Cycloheximide cs 25, Pf growth 48h inactive and Shiga inhibitor 32.
`COc1ccccc1CNC(=O)c1ccc(NC2=NC3CS(=O)(=O)CC3S2)cc1` (configuration not stated) gave NS1 function inh inactive, SARS PLP yeast inactive, Pf growth 96h 12µM, Cycloheximide cs inactive, Pf growth 48h inactive and Shiga inhibitor inactive.
`COc1ccc(-c2cc(C3C4C=CCC(C)C4C(=O)N3Cc3ccccc3)ccc2F)cc1OC` (configuration not stated) gave Cycloheximide cs 51 and Shiga inhibitor 63.
Screening Cc1ccc(OCC(=O)NCCc2c[nH]c3ccccc23)cc1 returned NS1 function inh inactive, SARS PLP yeast inactive, Pf growth 96h inactive, Cycloheximide cs inactive, Pf growth 48h inactive and Shiga inhibitor inactive.
CCN(CC)S(=O)(=O)c1ccc(C(=O)NCc2ccc3[nH]c4c(c3c2)CCCC4)cc1 was read as NS1 function inh inconclusive, SARS PLP yeast inactive, Pf growth 96h 12µM, Cycloheximide cs inactive, Pf growth 48h inconclusive and Shiga inhibitor inactive.
`CSc1nc(N)nc2c1ncn2CC(=O)NCC1CCCO1` (configuration not stated) gave SARS PLP yeast inactive.
Screening O=C(/C=C/c1cn(-c2ccccc2)nc1-c1ccccc1)Nc1ccc(C(=O)O)cc1 returned SARS PLP yeast inactive, Pf growth 96h inactive, Cycloheximide cs inactive, Pf growth 48h inactive and Shiga inhibitor 63.
Screening Cc1ccc(C(=O)Nc2ccsc2C(=O)O)cc1 returned NS1 function inh inactive, SARS PLP yeast inactive, Pf growth 96h inactive, Cycloheximide cs 39, Pf growth 48h inactive and Shiga inhibitor 52.
Screening CCCN(CCC)C(=O)Cn1ccc(=N)c2ccccc21 returned NS1 function inh inactive, SARS PLP yeast inactive, Cycloheximide cs inactive, Pf growth 48h 1.7µM and Shiga inhibitor inactive.
Cc1nonc1NC(=O)CSc1nnnn1-c1ccccc1 was read as NS1 function inh inactive, SARS PLP yeast inactive, Pf growth 96h inactive, Cycloheximide cs inactive, Pf growth 48h inactive and Shiga inhibitor inactive.
CCn1cc(SCC(=O)NC2CCCC2)c2ccccc21 was read as NS1 function inh inactive, SARS PLP yeast inactive, Pf growth 96h inconclusive, Cycloheximide cs inactive, Pf growth 48h 7.4µM and Shiga inhibitor inactive.
Screening CC1(C(=O)OCC(=O)NCCNC(=O)COC(=O)C2(C)CC2(Cl)Cl)CC1(Cl)Cl (configuration not stated) returned NS1 function inh inactive, SARS PLP yeast inactive, Pf growth 96h inconclusive, Cycloheximide cs inactive, Pf growth 48h inactive and Shiga inhibitor inactive.
Screening O=C(CN1C(=O)c2ccccc2C1=O)OCC(=O)N1CCCCC1 returned SARS PLP yeast inactive.
Cc1ccc(NC(=O)CSc2nnc(-c3cccs3)o2)cc1S(=O)(=O)N1CCCCC1 was read as NS1 function inh inactive, SARS PLP yeast inactive, Pf growth 96h inconclusive, Cycloheximide cs inactive, Pf growth 48h inactive and Shiga inhibitor inactive.
COc1ccc2nc(NC(=O)CCc3ccc(OC)c(OC)c3)sc2c1 was read as SARS PLP yeast inactive, Pf growth 96h 12µM, Cycloheximide cs 30, Pf growth 48h inconclusive and Shiga inhibitor inactive.
Screening Cc1cc(NC(=O)c2cc(-c3cccnc3)nc3c(C)c(C)ccc23)no1 returned NS1 function inh inactive, SARS PLP yeast inactive, Pf growth 96h inactive, Cycloheximide cs inactive, Pf growth 48h 2.9µM and Shiga inhibitor inactive.
Screening CSCCC1COC(c2cccs2)=N1 (configuration not stated) returned SARS PLP yeast inactive, Pf growth 96h inconclusive, Cycloheximide cs 38.8, Pf growth 48h inactive and Shiga inhibitor 65.4.
Screening Cc1[nH]c(SCC(=O)c2c(N)n(C)c(=O)n(C)c2=O)nc1Cc1ccccc1 returned SARS PLP yeast inactive.
Screening O=C(c1cccc(Cl)c1)N1CCC(N2CCC(C(=O)N3CCOCC3)CC2)CC1 returned NS1 function inh inactive, SARS PLP yeast inactive, Pf growth 96h inactive, Cycloheximide cs inactive, Pf growth 48h inactive and Shiga inhibitor inactive.
Screening Cc1ccc(/C(N)=N/OC(=O)c2ccco2)cc1 returned NS1 function inh inactive, SARS PLP yeast inactive, Pf growth 96h inactive, Cycloheximide cs 22, Pf growth 48h inactive and Shiga inhibitor active.
C/C(=N\OCC(=O)Nc1nc2ccccc2s1)c1ccccc1 was read as NS1 function inh inactive, SARS PLP yeast inactive, Pf growth 96h inactive, Cycloheximide cs inactive, Pf growth 48h inactive and Shiga inhibitor inactive.
